Active and inactive are the calls of the source. Unless noted, the rule behind the calls is not given here.
Legend:
[1] = anti-His antibody binders, primary screen, artefact control for SMM control protein annotation, biochemical, small-molecule microarray, 635 nm fluorescence (AID 1128); conditions: anti-His Alexa647 antibody binding, higher = more signal;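 note: score merges feature fluorescence with signal-to-noise for each printed compound spot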
[2] = system: Human papillomavirus type 1a E7 protein (residues 1-88); assay: HPV1a E7 small-molecule binders, primary screen, biochemical, small-molecule microarray, residues 1-88, 635 nm (AID 1129); conditions: small-molecule microarray binding, fluorescence 635 nm; higher = more signal
[3] = molecular target: Focal adhesion kinase 1 (Homo sapiens) (UniProt Q05397); assay: small-molecule microarray binders of FAK, primary screen, biochemical, 635/667 nm fluorescence, BSA, DTT (AID 1130); conditions: PTK2 binding, 635 nm fluorescence, higher = more signal;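 note: composite of spot emission at 667 nm and signal to noise over triplicate slides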
Chain of Focal adhesion kinase 1 (Homo sapiens) (Q05397 whole entry, looked up): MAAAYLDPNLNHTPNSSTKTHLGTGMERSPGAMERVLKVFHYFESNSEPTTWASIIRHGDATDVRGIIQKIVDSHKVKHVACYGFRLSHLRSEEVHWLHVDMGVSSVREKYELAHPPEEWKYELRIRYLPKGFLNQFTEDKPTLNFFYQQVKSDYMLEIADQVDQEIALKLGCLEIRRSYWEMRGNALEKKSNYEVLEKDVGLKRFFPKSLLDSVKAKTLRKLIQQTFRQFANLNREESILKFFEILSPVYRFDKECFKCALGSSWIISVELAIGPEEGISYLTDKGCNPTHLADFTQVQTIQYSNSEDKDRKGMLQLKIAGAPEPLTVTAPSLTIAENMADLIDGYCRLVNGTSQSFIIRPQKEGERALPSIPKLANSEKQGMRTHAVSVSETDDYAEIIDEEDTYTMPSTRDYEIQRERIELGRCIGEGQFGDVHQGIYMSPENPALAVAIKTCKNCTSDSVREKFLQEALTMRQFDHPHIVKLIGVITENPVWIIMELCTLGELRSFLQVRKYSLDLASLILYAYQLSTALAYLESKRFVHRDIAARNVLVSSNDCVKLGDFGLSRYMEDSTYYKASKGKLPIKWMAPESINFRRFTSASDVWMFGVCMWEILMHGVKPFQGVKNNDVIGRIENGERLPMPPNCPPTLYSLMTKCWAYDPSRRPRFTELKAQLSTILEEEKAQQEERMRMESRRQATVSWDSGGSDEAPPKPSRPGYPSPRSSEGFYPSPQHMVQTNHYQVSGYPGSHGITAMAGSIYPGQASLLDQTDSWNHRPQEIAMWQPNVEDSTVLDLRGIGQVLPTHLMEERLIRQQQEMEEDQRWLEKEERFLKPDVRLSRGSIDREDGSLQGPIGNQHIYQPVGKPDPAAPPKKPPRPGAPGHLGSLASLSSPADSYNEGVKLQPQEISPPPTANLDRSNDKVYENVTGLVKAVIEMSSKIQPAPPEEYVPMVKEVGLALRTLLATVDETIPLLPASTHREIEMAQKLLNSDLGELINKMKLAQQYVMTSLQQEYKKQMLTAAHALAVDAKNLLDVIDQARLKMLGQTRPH

[4] = system: Fibrinogen (Alexa647-labelled); assay: fibrinogen binders on compound microarrays, profiling panel, artefact control for SMM control-protein annotation, biochemical, small-molecule microarray, 635/667 nm fluorescence (AID 1131); conditions: fibrinogen-A647 binding fluorescence, higher = more signal;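 note: z-score merges 667 nm fluorescence with per-spot signal-to-noise over triplicate slides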
[5] = molecular target: Follistatin (Homo sapiens) (UniProt P19883); assay: follistatin binders on small-molecule microarrays, primary screen, biochemical, small-molecule microarray, 635/667 nm fluorescence (AID 1132); conditions: FST binding, 635 nm fluorescence, higher = more signal
Chain of Follistatin (Homo sapiens) (P19883 whole entry, looked up): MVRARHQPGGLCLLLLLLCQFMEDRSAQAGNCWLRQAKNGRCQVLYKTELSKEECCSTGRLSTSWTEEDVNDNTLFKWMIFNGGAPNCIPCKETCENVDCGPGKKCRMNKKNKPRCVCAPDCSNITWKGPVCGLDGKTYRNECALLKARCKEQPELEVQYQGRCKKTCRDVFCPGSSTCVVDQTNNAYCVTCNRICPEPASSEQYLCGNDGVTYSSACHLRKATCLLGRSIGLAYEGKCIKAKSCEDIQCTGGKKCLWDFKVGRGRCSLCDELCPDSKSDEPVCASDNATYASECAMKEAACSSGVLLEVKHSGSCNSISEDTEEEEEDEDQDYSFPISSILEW

[6] = molecular target: Fibroblast growth factor 2 (Homo sapiens) (UniProt P09038); assay: FGF2 binders on small-molecule microarrays, primary screen, biochemical, small-molecule microarray, 635/667 nm fluorescence (AID 1133); conditions: small-molecule microarray binding, FGF2, fluorescence 635/667; higher = more signal
Chain of Fibroblast growth factor 2 (Homo sapiens) (P09038 whole entry, looked up): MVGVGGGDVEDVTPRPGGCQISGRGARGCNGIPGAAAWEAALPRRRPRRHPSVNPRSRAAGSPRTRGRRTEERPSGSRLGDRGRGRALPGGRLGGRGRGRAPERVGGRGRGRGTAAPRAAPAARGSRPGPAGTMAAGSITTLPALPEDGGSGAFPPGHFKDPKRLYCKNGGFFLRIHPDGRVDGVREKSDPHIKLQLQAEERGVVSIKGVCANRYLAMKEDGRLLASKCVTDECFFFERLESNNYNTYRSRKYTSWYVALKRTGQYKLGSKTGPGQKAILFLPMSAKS

[7] = mitochondrial membrane potential change in A549 cells, profiling panel, cell-based, JC-1 fluorescence, basal, 24 h, 100 nL (AID 1138); conditions: higher = more signal;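 note: A549 lung adenocarcinoma cells under basal conditions with no added stimulus; test concentration not given here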
Lefty1 = Lefty1 binders on small-molecule microarrays, primary screen, biochemical, small-molecule microarray, 635/667 nm fluorescence (AID 1139); conditions: small-molecule microarray binding, fluorescence 635/667; higher = more signal
[8] = system: wheat germ agglutinin (Triticum aestivum), Alexa647-labelled; assay: wheat germ agglutinin binders on compound microarrays, profiling panel, artefact control for SMM control-protein annotation, biochemical, small-molecule microarray, 635/667 nm fluorescence (AID 1140); conditions: WGA-A647 binding, 635 nm fluorescence, higher = more signal;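 note: score merges 667 nm feature emission with signal to noise over triplicate slides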
[9] = molecular target: Luciferin 4-monooxygenase (Photinus pyralis) (UniProt P08659); assay: firefly luciferase enzyme inhibitors, primary screen, biochemical, luminescence, purified enzyme, 2006 set (AID 1141); conditions: SteadyGlo luminescence, 30 min, higher = more signal, called active from +8 up or from −8 down;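 note: cell-free assay with purified firefly luciferase at 100 ng per well in PBS; test concentration not given here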
Chain of Luciferin 4-monooxygenase (Photinus pyralis) (P08659 whole entry, looked up): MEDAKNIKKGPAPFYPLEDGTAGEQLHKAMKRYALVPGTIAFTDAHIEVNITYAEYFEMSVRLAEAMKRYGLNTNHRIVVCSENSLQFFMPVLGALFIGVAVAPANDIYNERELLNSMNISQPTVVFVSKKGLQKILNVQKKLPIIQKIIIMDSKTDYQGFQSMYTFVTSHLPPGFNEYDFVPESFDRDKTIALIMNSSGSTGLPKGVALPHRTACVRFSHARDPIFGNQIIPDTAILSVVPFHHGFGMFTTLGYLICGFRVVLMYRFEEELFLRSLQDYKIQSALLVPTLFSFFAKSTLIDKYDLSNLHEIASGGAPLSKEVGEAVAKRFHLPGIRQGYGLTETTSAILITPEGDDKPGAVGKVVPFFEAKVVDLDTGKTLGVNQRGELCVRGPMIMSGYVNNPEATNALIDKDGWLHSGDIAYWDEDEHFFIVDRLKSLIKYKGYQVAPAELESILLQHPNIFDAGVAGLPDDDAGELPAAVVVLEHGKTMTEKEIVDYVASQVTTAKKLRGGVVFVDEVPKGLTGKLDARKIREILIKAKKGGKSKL

[10] = system: Wnt5a (protein binding on small-molecule microarray); assay: Wnt5a binders on small-molecule microarray, primary screen, biophysical, 635/667 nm fluorescence (AID 1142); conditions: 635 nm fluorescence, higher = more signal;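 note: fluorescence read at 667 nm with signal to noise per printed feature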
[11] = cell viability in Huh7 cells, primary screen, cytotoxicity control for HCV replication inhibitor project, CellTiter-Glo luminescence, basal, 48 h (AID 1143); conditions: Huh7 HCV replicon, higher = more signal, called active from +8 up or from −8 down;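 note: Huh7 hepatoma cells carrying a hepatitis C replication reporter with no stimulus; test concentration not given here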
[12] = P. aeruginosa biofilm formation inhibitors, primary screen, PAO1 strain, BacTiter-Glo luminescence, LB-PBS (AID 1144); conditions: 12 h, higher = more signal
[13] = CREB reporter modulators without forskolin, primary screen, cell-based, PC12, CRE-LacZ reporter, unstimulated (AID 1145); conditions: no forskolin, luminescence, 4.5 h, higher = more signal, called active from +8 up or from −8 down
[14] = CREB reporter modulators under forskolin, primary screen, cell-based, PC12, CRE-LacZ reporter, forskolin-stimulated (AID 1146); conditions: luminescence, 4.5 h, higher = more signal, called active from +8 up or from −8 down;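 note: PC12 cells with 6xCRE LacZ reporter stimulated by forskolin 10 µM; beta-galactosidase reporter signal reflecting CREB driven transcription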
[15] = molecular target: Streptavidin (Streptomyces avidinii) (UniProt P22629); assay: streptavidin binders on small-molecule microarray, primary screen, artefact control for SMM compound annotation, biophysical, 635/667 nm fluorescence (AID 1147); conditions: streptavidin binding, higher = more signal;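 note: signal reflects streptavidin binding to arrayed compounds as a control protein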
Chain of Streptavidin (Streptomyces avidinii) (P22629 whole entry, looked up): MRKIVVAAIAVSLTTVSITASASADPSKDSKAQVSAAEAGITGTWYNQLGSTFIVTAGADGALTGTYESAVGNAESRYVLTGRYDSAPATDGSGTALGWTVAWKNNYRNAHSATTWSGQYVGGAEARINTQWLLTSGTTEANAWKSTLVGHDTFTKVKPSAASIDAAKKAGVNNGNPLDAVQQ

[16] = small-molecule binders of probe aInhba, primary screen, biochemical, small-molecule microarray, 635/667 nm fluorescence (AID 1148); conditions: higher = more signal;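 note: score merges 667nm spot fluorescence with signal-to-noise for antibody binding to printed compounds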
Torsin-1A (Homo sapiens) [17] = molecular target: Torsin-1A (Homo sapiens) (UniProt O14656); assay: torsin A binders from cell lysate, primary screen, small-molecule microarray, wild-type, 635/667 nm (AID 1149); conditions: COS7 hTOR1A-WT lysate, 635 nm fluorescence, higher = more signal
Chain of Torsin-1A (Homo sapiens) (O14656 whole entry, looked up): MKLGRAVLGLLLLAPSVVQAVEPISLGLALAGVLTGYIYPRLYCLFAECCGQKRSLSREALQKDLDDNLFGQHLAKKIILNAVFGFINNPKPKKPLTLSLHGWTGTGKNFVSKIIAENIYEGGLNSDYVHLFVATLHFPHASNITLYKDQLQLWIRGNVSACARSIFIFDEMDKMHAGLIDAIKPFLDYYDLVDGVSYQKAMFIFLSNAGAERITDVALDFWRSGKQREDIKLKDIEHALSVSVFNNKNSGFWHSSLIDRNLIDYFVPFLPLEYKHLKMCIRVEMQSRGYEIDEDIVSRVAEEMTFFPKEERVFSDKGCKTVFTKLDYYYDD

Torsin-1A (Homo sapiens) [18] = molecular target: Torsin-1A (Homo sapiens) (UniProt O14656); assay: small-molecule binders of mutant TOR1A in lysate, primary screen, cell lysate, small-molecule microarray, COS7 lysate, 635/667 nm fluorescence (AID 1150); conditions: COS7 hTOR1A mutant lysate, 635 nm fluorescence, higher = more signal;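 note: score pools 667 nm emission and signal to noise measuring lysate protein binding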
[19] = system: Sonic hedgehog protein (Shh); assay: small-molecule binders of Shh protein, primary screen, biochemical, small-molecule microarray, 635/667 nm fluorescence (AID 1151); conditions: small-molecule microarray binding, 635 nm fluorescence; higher = more signal;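 note: Shh protein binding to compounds spotted on small-molecule microarray slides; score combines spot fluorescence intensity with signal-to-noise across triplicate slides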

Structure (SMILES) | composite z-score [1] | composite z-score [2] | composite z-score [3] | composite z-score [4] | composite z-score [5] | composite z-score [6] | z-score [7] | composite z-score (Lefty1) | composite z-score [8] | z-score [9] | composite z-score [10] | z-score [11] | z-score [12] | z-score [13] | z-score [14] | composite z-score [15] | composite z-score [16] | composite z-score (Torsin-1A (Homo sapiens) [17]) | composite z-score (Torsin-1A (Homo sapiens) [18]) | composite z-score [19]
NCCCCCNC(=O)[C@@H]1C[C@@H]2C(=O)NCC(=O)N2[C@@H]1c1cccc(OCCO)c1 | 2.23 | 1.16 | 0.551 | 0.47 | 1.45 | 1.17 | -0.552 | 1.55 | 0.951 | -0.637 (inactive) | 0.468 | 0.267 (inactive) | 0.771 (inactive) | -0.667 (inactive) | -0.496 (inactive) | 0.519 | 0.188 | 0.666 | 0.59 | 1.29
C[N+](C)(C)CCCC[C@@H]1NC(=O)[C@H]2C[C@@H](C(=O)NCCCCCCN)[C@@H](c3ccc(O)cc3)N2C1=O | 3.15 | 1.13 | 0.145 | 0.973 | 0.835 | 0.299 | 0.792 | -0.046 | 1.17 | -0.932 (inactive) | 0.408 | -0.548 (inactive) | 1.09 (inactive) | -0.528 (inactive) | -1.1 (inactive) | 0.859 | 0.108 | 0.774 | 0.545 | -0.117
O=C1OCC=C[C@H]2OC34C=CCN(Cc5ccccc5)C(=O)[C@H]3N(CCCCCCO)C(=O)[C@@H]4[C@@H]12 (stereo not given in full) | 1.29 | -0.0134 | 0.879 | -1.25 | -0.562 | -0.292 | 0.0814 | -0.128 | 0.206 | -3.54 (inactive) | -0.495 | -0.203 (inactive) | -0.955 (inactive) | -1.18 (inactive) | -0.185 (inactive) | -0.447 | -0.238 | 1.6 | 1.29 | -0.289
CC(C)(C)OC(=O)CC[C@]1(C(=O)NCc2ccccc2)N=C(c2ccc(OCCCO)cc2)O[C@H]1c1ccccc1CN=[N+]=[N-] | 2 | 1.23 | -0.221 | 0.985 | 1.48 | 1.75 | 2.45 | 1.33 | 0.571 | -2.11 (inactive) | 1.3 | -3.05 (inactive) | -0.368 (inactive) | 0.344 (inactive) | -0.156 (inactive) | 1.2 | 0.138 | 0.245 | 0.895 | 1.36
C=CCC(OC(C)=O)[C@@H]1[C@@H](N(Cc2cccc3ccccc23)C(=O)Cc2ccc(F)cc2)c2cc(OCCCO)ccc2N1C(=O)c1ccc2ccccc2n1 (stereo not given in full) | -0.478 | -0.0554 | -0.122 | 0.0688 | 0.187 | 0.386 | -0.0984 | -0.553 | 0.748 | 0.0778 (inactive) | 0.243 | 0.0889 (inactive) | 0.0963 (inactive) | 0.367 (inactive) | 0.101 (inactive) | -0.0219 | 0.0614 | -0.149 | -0.101 | -0.0199
O=C1O[C@H](c2ccccc2)[C@H](c2ccccc2)N2[C@H]1[C@@H](C(=O)NC[C@H](O)c1ccccc1)[C@]1(C(=O)Nc3ccc(C#CCCO)cc31)[C@H]2c1ccc(OCCO)cc1 | 1.32 | 1.2 | 0.693 | 0.738 | 0.743 | 0.134 | -0.552 | 0.329 | 1.01 | -2.02 (inactive) | 0.518 | -0.821 (inactive) | -0.626 (inactive) | 0.299 (inactive) | 0.0413 (inactive) | 0.0889 | 0.0464 | 0.13 | 0.38 | 1.76
COC(=O)[C@@]1(Cc2ccc(F)cc2)[C@H]2c3cc(C(=O)N4CCCC4)n(CCc4ccc(O)c(O)c4)c3C[C@H]2CN1C(=O)c1ccccc1 | -0.371 | -0.253 | 0.842 | -2.54 | -0.411 | -0.751 | -0.692 | -0.49 | -0.312 | -7.51 (inactive) | 1.2 | -1.78 (inactive) | -0.809 (inactive) | 3.05 (inactive) | -0.268 (inactive) | -0.185 | 1.24 | 0.0585 | 0.0389 | -0.987
C=CCC(OC(C)=O)[C@@H]1[C@@H](N(Cc2ccc(-c3cccc(C(F)(F)F)c3)o2)C(=O)c2ccc(C)cc2)c2cc(OCCCO)ccc2N1C(=O)c1ccc2ccccc2c1 (stereo not given in full) | -0.276 | -0.207 | 0.187 | 0.188 | 0.908 | 0.0013 | 1.23 | 0.398 | -0.0998 | -0.0536 (inactive) | 0.0344 | -0.478 (inactive) | -1.39 (inactive) | -0.519 (inactive) | 0.291 (inactive) | 0.203 | -0.024 | -0.361 | -0.0628 | 0.772
CCOC(=O)C[C@H]1[C@H](OC(=O)Cc2ccc3c(c2)OCO3)[C@@H](NC(=O)Cc2ccc(OC)cc2)c2cc(OCCCO)ccc2N1C(=O)c1ccc2ccccc2n1 | 0.0036 | 0.383 | -0.345 | 0.172 | 0.147 | 0.211 | 2.69 | 0.168 | -0.119 | -1.7 (inactive) | -0.223 | -0.823 (inactive) | -0.687 (inactive) | 10.1 (active) | -1.24 (inactive) | 0.0739 | -0.0547 | 0.183 | 0.714 | 0.492
COc1cc(OC)c(C(O)C2C=CC3C(=O)N(C)C(=O)C3N2NC(=O)OC(C)(C)C)cc1Br (stereo not given) | 0.476 | 1.29 | 0.776 | 1.03 | 1.25 | 0.128 | -0.942 | 0.42 | 1.23 | -0.996 (inactive) | 0.326 | 0.558 (inactive) | -0.224 (inactive) | 1.2 (inactive) | 0.922 (inactive) | 1.25 | 0.194 | 0.443 | 0.315 | 0.568

From PubChem BioAssay
